Compound activity: PubChem, several laboratories
In the library only some 0.67% were active in any assay of this set; here they are far more common.
GC-A act – GC-A (human) enzyme activation; P16066; HEK293 GC-A cells, cGMP TR-FRET, EC30 ANP; 0% at EC30 ANP, 100% saturating ANP; activation, % at 10 µM; actives 0.14% (n = 370,000); AID 1671463; in the data active means activation above about 40%
Target sequence (P16066 whole entry, looked up): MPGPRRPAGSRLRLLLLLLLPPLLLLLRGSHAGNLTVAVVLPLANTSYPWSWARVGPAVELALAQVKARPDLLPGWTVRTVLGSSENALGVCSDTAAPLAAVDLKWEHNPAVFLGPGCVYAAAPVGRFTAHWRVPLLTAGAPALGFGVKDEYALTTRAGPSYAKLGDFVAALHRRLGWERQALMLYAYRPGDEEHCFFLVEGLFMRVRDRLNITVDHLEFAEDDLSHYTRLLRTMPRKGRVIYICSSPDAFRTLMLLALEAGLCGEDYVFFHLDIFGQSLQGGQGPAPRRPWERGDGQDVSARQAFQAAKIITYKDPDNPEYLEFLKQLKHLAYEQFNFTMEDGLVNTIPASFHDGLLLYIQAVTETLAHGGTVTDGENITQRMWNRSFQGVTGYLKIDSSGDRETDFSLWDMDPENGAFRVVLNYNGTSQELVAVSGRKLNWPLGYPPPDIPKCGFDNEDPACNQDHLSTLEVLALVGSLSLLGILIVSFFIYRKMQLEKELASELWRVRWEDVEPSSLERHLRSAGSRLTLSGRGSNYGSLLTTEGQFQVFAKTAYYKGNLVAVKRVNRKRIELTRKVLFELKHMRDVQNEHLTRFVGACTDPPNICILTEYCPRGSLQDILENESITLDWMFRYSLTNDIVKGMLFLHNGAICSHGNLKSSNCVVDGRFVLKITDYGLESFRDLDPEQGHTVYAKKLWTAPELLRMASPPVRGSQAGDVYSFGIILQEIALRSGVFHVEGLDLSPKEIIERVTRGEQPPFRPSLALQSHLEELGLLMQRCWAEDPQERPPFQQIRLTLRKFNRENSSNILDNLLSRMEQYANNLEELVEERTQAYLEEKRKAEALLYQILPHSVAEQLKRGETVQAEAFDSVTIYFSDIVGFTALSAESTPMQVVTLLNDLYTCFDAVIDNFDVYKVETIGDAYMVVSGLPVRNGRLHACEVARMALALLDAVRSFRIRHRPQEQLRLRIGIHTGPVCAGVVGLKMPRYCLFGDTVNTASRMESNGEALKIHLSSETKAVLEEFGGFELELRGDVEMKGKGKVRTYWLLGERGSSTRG
Rin1 Abl inh – inhibitors of human Rin1-Abl protein interaction. AID 588664. actives 0.4% (n = 360,000). inhibition, % at 7.35 µM. P00519+Q13671. TR-FRET Rin1/Abl binding, biochemical; in the data active means inhibition above about 5%, passing the limit was not always enough
GC-B act – GC-B (human) receptor activation; actives 0.11% (n = 370,000); AID 1920062; activation, % at 10 µM; HEK293-GC-B cells, CNP EC30, cGMP TR-FRET; 0% at EC30 CNP, 100% saturating CNP; P20594;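 active means activation at 10 µM reaching about 35% in either raw or pattern-adjusted values, limit read from the data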
CaV13 ICDI inh – Disruptors of the CACNA1D IQ motif to Ca2+-dependent inactivation inhibitor domain association, primary screening, Förster resonance energy transfer in intact living …; inhibition, % at 12.3 µM; HEK cells, CFP/YFP FRET ICDI-IQ, plate reader, 10 min; percent FRET-ratio fall versus neutral wells; actives 0.098% (n = 340,000);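 active means mean replicate inhibition of at least 30% and at least 1% of replicates passing that level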;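 further: 0% = median of the neutral control wells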
Starred values were filed as active, the others as inactive.

Cc1ccc(/C=C2/NC(=O)N(Cc3ccc(Br)cc3)C2=O)o1 was read as GC-A act 3, Rin1 Abl inh -2, GC-B act 49* and CaV13 ICDI inh -5.
For CS(=O)(=O)c1nc(-c2ccc(F)cc2)cc(C(F)(F)F)n1 the results were GC-A act 72*, Rin1 Abl inh 0, GC-B act 13 and CaV13 ICDI inh -27.
`Fc1ccc(-c2nc3ccccn3c2NCc2ccc3c(c2)OCO3)cc1` gave GC-A act 4, Rin1 Abl inh 4, GC-B act 2 and CaV13 ICDI inh 49*.
For C[C@@H]1OCN(C)[C@H]2C[C@H]3c4[nH]c5cccc(-c6ccccc6)c5c4CCN3C[C@@H]12 the results were GC-A act 2 and GC-B act 2.
Screening CC(C)(C)c1ccc(-c2nnc(SCC(=O)Nc3ccc(S(=O)(=O)Nc4nccs4)cc3)n2Cc2ccco2)cc1 returned GC-A act -2 and GC-B act 7.
Screening CN(Cc1ccc(F)cc1)C(=O)c1cccc(S(=O)(=O)NCc2ccccc2)c1 returned GC-A act -3, Rin1 Abl inh 2, GC-B act -5 and CaV13 ICDI inh -5.
Screening CC(NC(=O)c1cccc(F)c1)C1CC2CCC1C2 (stereo not drawn) returned GC-A act 0, Rin1 Abl inh 0, GC-B act -4 and CaV13 ICDI inh -2.
`CCOc1ccc(S(=O)(=O)N(CCO)CCO)cc1-c1nc2c(C(C)(C)C)nn(C)c2c(=O)[nH]1` gave GC-A act 58*, Rin1 Abl inh 4, GC-B act 63* and CaV13 ICDI inh -5.
Screening Clc1ccc(-n2nnnc2SCc2c(-c3ccccc3)nc3sccn23)cc1 returned GC-A act 25, Rin1 Abl inh -3, GC-B act 39* and CaV13 ICDI inh -3.
`COc1ccc2oc(C(=O)NCCc3ccccc3)c(C)c2c1` gave GC-A act -1, Rin1 Abl inh 4, GC-B act -2 and CaV13 ICDI inh -16.
For COc1ccc(CCN(Cc2cccs2)S(=O)(=O)c2ccc(F)cc2)cc1OC the results were GC-A act 3 and GC-B act -2.
For Cc1ccc(S(=O)(=O)c2nnn3c2nc(N2CCOCC2)c2ccccc23)cc1 the results were GC-A act 34, Rin1 Abl inh 6, GC-B act 38* and CaV13 ICDI inh -3.
Screening CCOc1ccc(NC(=O)CN(C)C(=O)CCCNC(=O)c2ccc(Cl)cc2)cc1OCC returned GC-A act 2, Rin1 Abl inh -2, GC-B act 9 and CaV13 ICDI inh 32*.
CC(C)CNc1ncnc2c1ncn2[C@H]1CN(Cc2ccc(F)cc2)C[C@@H](CO)O1 was read as GC-A act 2, Rin1 Abl inh 2, GC-B act 12 and CaV13 ICDI inh 21.
COC(=O)C[C@H]1CC[C@H]2[C@@H](COc3ccc(NC(=O)Nc4ccccc4)cc3C(=O)N2C)O1 was read as GC-A act 5 and GC-B act -3.
Screening O=C(NCc1ccc(F)cc1)C1CCCN1C(=O)Nc1cccc(F)c1 (stereo not drawn) returned GC-A act -1, Rin1 Abl inh 2, GC-B act -4 and CaV13 ICDI inh 64*.
CCCn1c(=O)c2c(ncn2C)n(CCC)c1=O was read as GC-A act 3, Rin1 Abl inh -2, GC-B act 1 and CaV13 ICDI inh -6.
Screening CCC(=O)NC(c1ccc(C)cc1)c1cc([N+](=O)[O-])c2cccnc2c1O (stereo not drawn) returned GC-A act -5, Rin1 Abl inh 3, GC-B act 0 and CaV13 ICDI inh -3.
`CC1CCCCC1NC(=O)CN1C(=O)c2cccc(N)c2C1=O` (stereo not drawn) gave GC-A act 8, Rin1 Abl inh -10, GC-B act 3 and CaV13 ICDI inh active.
For COc1ccc(CNC(=O)c2sc(=O)n(Cc3ccc(C)cc3)c2C)cc1OC the results were GC-A act 3, Rin1 Abl inh 3, GC-B act 8 and CaV13 ICDI inh 55*.
CCCc1cc(=O)[nH]c(SCC(=O)Nc2ccc3ccccc3c2)n1 was read as GC-A act -5, Rin1 Abl inh 4, GC-B act -2 and CaV13 ICDI inh -4.
Screening CN(c1ccccc1)S(=O)(=O)c1ccc(NC(=O)c2nc(S(C)(=O)=O)ncc2Cl)cc1 returned GC-A act 49*, Rin1 Abl inh 2, GC-B act 38* and CaV13 ICDI inh -15.
`Cc1cccn2c(=O)c3cc(C(=O)NCc4ccc(F)cc4)c(=N)n(CCCN4CCOCC4)c3nc12` gave GC-A act 11, Rin1 Abl inh -8, GC-B act -7 and CaV13 ICDI inh 116*.
`O=C(Nc1nc2ncccn2c1-c1ccc(F)c(F)c1)c1ccccc1` gave GC-A act -2 and GC-B act 4.
`C=C1CCC2C(C)(C)CCC[C@]2(C)[C@H]1CC1=C(O)C(=O)C(CO)=CC1=O` (stereo partly drawn) gave GC-A act 4 and GC-B act 5.
CSc1ccc(Cn2c(C)c(C(=O)NCCC#N)sc2=O)cc1 was read as GC-A act 2, Rin1 Abl inh -2, GC-B act -4 and CaV13 ICDI inh 34*.
For COc1cccc(C2CC3(CC(C)(C)NC(=S)N3)Oc3cc(O)ccc32)c1 (stereo not drawn) the results were GC-A act 56*, Rin1 Abl inh -2, GC-B act -3 and CaV13 ICDI inh -9.
Screening NC1=NC(=O)/C(=C\c2ccc(-c3ccc(Cl)cc3)o2)S1 returned GC-A act 33, Rin1 Abl inh 1, GC-B act 38* and CaV13 ICDI inh -6.
Cc1[nH][nH]c(=O)c1C(c1ccc(-c2cccc(C(=O)O)c2)o1)c1c(C)[nH][nH]c1=O was read as GC-A act -3, Rin1 Abl inh 8, GC-B act -1 and CaV13 ICDI inh -6.
Cc1cccc(-c2cccc3c4c([nH]c23)[C@@H]2C[C@H]3[C@@H](C(=O)N2CC4)[C@H](C)ON3C)c1 was read as GC-A act -3 and GC-B act -13.
Screening O=C(Nc1ccc(N2C(=O)CC3(CCCCC3)C2=O)c(Cl)c1)c1ccccn1 returned GC-A act 1 and GC-B act -3.
C#CCOCCOCCOCCNc1nc(N2CCN(C(=O)CCCCCCCCCCNC(=O)[C@@H](CCSC)n3cc(CCO)nn3)CC2)nc(N2CCN(C(=O)CCCCCCCCCCNC(=O)[C@H](CCCN=C(N)N)n3cc(C[C@@H](C)CC)nn3)CC2)n1 was read as Rin1 Abl inh 27*.
For O=C1OCCC1Sc1nnc(-c2ccc(Br)cc2)o1 (stereo not drawn) the results were GC-A act 66*, Rin1 Abl inh 0, GC-B act 23 and CaV13 ICDI inh -2.
`Cc1ccc2c(c1)C1CS(=O)(=O)N(CC(C)C)C(=O)N1C2` (stereo not drawn) gave GC-A act -2 and GC-B act -3.
For CCOC(=O)c1nnn(-c2nc(OC)nc(N3CCCC3)n2)c1-c1ccccc1 the results were GC-A act -3, Rin1 Abl inh -1, GC-B act 7 and CaV13 ICDI inh -5.
CCN1C(=O)CC(c2ccccc2)N(C2CCCC2)c2nc(Nc3ccc(C(=O)NC4CCN(C)CC4)cc3OC)ncc21 (stereo not drawn) was read as Rin1 Abl inh 10*.
For O=C1C=C(c2c(O)ccc3ccccc23)c2ccccc2C1=O the results were GC-A act 44*, Rin1 Abl inh 6, GC-B act 49* and CaV13 ICDI inh -7.
